# In PubChem BioAssay (NCATS):
# Inconclusive results are not listed. Where a call stands in place of a potency, no number is given. The source made the active and inactive calls. Unless noted, calls come from the whole dose curve; as a rule, active = well fitted curve in the direction sought with a large enough effect; inconclusive = small, poorly fitted or top-dose-only effect, or another doubt; inactive = no such curve, though single readings can be large; an effect the other way counts as inactive or inconclusive.
# Experiments:
# [1] = qHTS profiling for inhibitors of Plasmodium falciparum proliferation (AID 504749); note: potency is the fitted concentration of half-maximal effect; for all read-outs here: nearly all actives have a fitted effect of over 60% in size; conditions: P. falciparum in erythrocytes, SYBR Green DNA, 72 h; for activity, negative = inhibition: at 28.7 µM (top of the series)
# How it was run: (§1)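 Each compound contacts P. falciparum-infected red blood cells for 72 h at 37 C; lysis buffer (Tris, EDTA, saponin, Triton X, SYBR Green I) is added and fluorescence measured next morning; values normalized to controls.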
# 3D7 = assay: as above; conditions: P. falciparum in erythrocytes, SYBR Green DNA, 72 h; series mostly up to 28.7 µM
# How it was run: as §1
# 7G8 = assay: as above; conditions: P. falciparum in erythrocytes, SYBR Green DNA, 72 h; series mostly up to 28.7 µM
# How it was run: as §1
# AA1029 = assay: as above; conditions: P. falciparum in erythrocytes, SYBR Green DNA, 72 h; series mostly up to 28.7 µM
# How it was run: as §1
# AS120 = assay: as above; conditions: P. falciparum in erythrocytes, SYBR Green DNA, 72 h; series mostly up to 28.7 µM
# How it was run: as §1
# ATS189 = assay: as above; conditions: P. falciparum in erythrocytes, SYBR Green DNA, 72 h; series mostly up to 28.7 µM
# How it was run: as §1
# ATS95 = assay: as above; conditions: P. falciparum in erythrocytes, SYBR Green DNA, 72 h; series mostly up to 28.7 µM
# How it was run: as §1
# C2A = assay: as above; conditions: P. falciparum in erythrocytes, SYBR Green DNA, 72 h; series mostly up to 28.7 µM
# How it was run: as §1
# [2] = KB-8-5-11 P-gp reporter qHTS against the NCATS DSHEA and TCM libraries (AID 1919977); conditions: KB-8-5-11 cells; series mostly up to 26.1 µM
# How it was run: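 Viability of drug-resistant KB-8-5-11 cells is measured by CellTiter-Glo luminescence following roughly 72 h treatment at 37C. Substances were titrated, with bortezomib as intraplate control.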
# [3] = qHTS drug screen for cell cycle checkpoint inhibitors in PARPi-resistant BRCA-mutant ovarian cancer cell lines. (AID 1963452; calls by dose curve); conditions: PEO1/OlaR viability, CellTiter-Glo luminescence, 96 h, stronger effect = lower value
# How it was run: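 PEO1, PEO4 and PEO1/OlaR ovarian cancer cells, 600 per well, exposed 96 h at 37C to a dilution series. Viability read by CellTiter-Glo luminescence, normalized to DMSO and empty wells; activity summarized as Z-AUC.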
# [4] = qHTS for identification of novel therapeutic agents for treatment of microphthalmiaassociated transcription factor (MiT) renal cell carcinoma (RCC) (AID 1963991); conditions: CellTiter-Glo, 48 h, stronger effect = lower value
# How it was run: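 UOK109/UOK124/UOK145 (TFE3 fusions, three partners); 500 cells/well; MIPE v4.0, 1912 cpds, 11 conc.; 48 h, 37 C; CellTiter-Glo, 15 min RT; lum. Norm.: DMSO 100%, empty 0%.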
# [5] = measured here: PEO1 parental Z-AUC
structure (smiles),measurement,setting,value
O=C(CCCN1CCC(n2c(=O)[nH]c3ccccc32)CC1)c1ccc(F)cc1,Potency,[1]; parasite line A,3160 nM (active)
same,Potency,[1]; parasite line B,3160 nM (active)
same,Potency,3D7,1000 nM (active)
same,Potency,7G8,158 nM (active)
same,Potency,AA1029,3550 nM (active)
same,Potency,AS120,2240 nM (active)
same,Potency,ATS189,1580 nM (active)
same,Potency,ATS95,3160 nM (active)
COC(=O)C1=CCCN(C)C1,"activity, negative = inhibition",[1]; parasite line A,0.472% (inactive)
same,"activity, negative = inhibition",[1]; parasite line B,19.4% (inactive)
same,Potency,3D7,inactive
same,Potency,7G8,inactive
same,Potency,AA1029,inactive
same,Potency,AS120,inactive
same,Potency,ATS189,inactive
same,Potency,ATS95,inactive
same,Potency,C2A,inactive
COP(=S)(OC)Oc1ccc(Sc2ccc(OP(=S)(OC)OC)cc2)cc1,"activity, negative = inhibition",[1]; parasite line A,7.58% (inactive)
same,"activity, negative = inhibition",[1]; parasite line B,4.24% (inactive)
same,Potency,3D7,inactive
same,Potency,7G8,inactive
same,Potency,AA1029,inactive
same,Potency,AS120,inactive
same,Potency,ATS189,inactive
same,Potency,ATS95,inactive
same,Potency,C2A,inactive
O=C1O[C@H]([C@@H](O)CO)C(O)=C1O,outcome,[2],inactive
O=c1n(Cl)c(=O)n(Cl)c(=O)n1Cl,"activity, negative = inhibition",[1]; parasite line A,0.0387% (inactive)
same,"activity, negative = inhibition",[1]; parasite line B,2.68% (inactive)
same,Potency,3D7,inactive
same,Potency,7G8,inactive
same,Potency,AA1029,inactive
same,Potency,AS120,inactive
same,Potency,ATS189,inactive
same,Potency,ATS95,inactive
same,Potency,C2A,inactive
CCOC(=O)NC(O)C(Cl)(Cl)Cl (stereo unspecified),"activity, negative = inhibition",[1]; parasite line A,5.94% (inactive)
same,"activity, negative = inhibition",[1]; parasite line B,0.346% (inactive)
same,Potency,3D7,inactive
same,Potency,7G8,inactive
same,Potency,AA1029,inactive
same,Potency,AS120,inactive
same,Potency,ATS189,inactive
same,Potency,ATS95,inactive
same,Potency,C2A,inactive
C[C@]12C=CC(=O)C=C1CC[C@@H]1[C@@H]2CC[C@@]2(C)[C@H]1CC[C@]2(C)O,"activity, negative = inhibition",[1]; parasite line A,0.454% (inactive)
same,"activity, negative = inhibition",[1]; parasite line B,5.05% (inactive)
same,Potency,3D7,inactive
same,Potency,7G8,inactive
same,Potency,AA1029,inactive
same,Potency,AS120,inactive
same,Potency,ATS189,inactive
same,Potency,ATS95,inactive
same,Potency,C2A,inactive
COc1ccc2cc3[n+](cc2c1OC)CCc1cc2c(cc1-3)OCO2,outcome,[2],inactive
OC1C(O)C(O)C(O)C(O)C1O (stereo unspecified),outcome,[2],inactive
Nc1nc2ncc(CNc3ccc(C(=O)N[C@@H](CCC(=O)O)C(=O)O)cc3)nc2c(=O)[nH]1,outcome,[2],inactive
O=C(/C=C/c1ccc(O)c(O)c1)O[C@@H]1C[C@@](OC(=O)/C=C/c2ccc(O)c(O)c2)(C(=O)O)C[C@@H](O)[C@@H]1O,outcome,[2],inactive
C[C@@H]1CC[C@H]2[C@@H](C)C(=O)O[C@@H]3O[C@@]4(C)CC[C@@H]1[C@]32OO4,Z-AUC,[3],1.33 (inactive)
same,Z-AUC,[3]; [5],0.931
same,Z-AUC,[3]; measured here: PEO4 Z-AUC,1.15
NC(N)=NCCC[C@H](N)C(=O)O,outcome,[2],inactive
C[C@H]1C(=O)O[C@@H]2CCN3CC=C(COC(=O)[C@](C)(O)[C@]1(C)O)[C@H]23,"activity, negative = inhibition",[1]; parasite line A,-7.4% (inactive)
same,"activity, negative = inhibition",[1]; parasite line B,-1.5% (inactive)
same,Potency,3D7,inactive
same,Potency,7G8,inactive
same,Potency,AA1029,inactive
same,Potency,AS120,inactive
same,Potency,ATS189,inactive
same,Potency,ATS95,inactive
same,Potency,C2A,inactive
c1ccc2nc(N3CCNCC3)ccc2c1,"activity, negative = inhibition",[1]; parasite line A,16.1% (inactive)
same,"activity, negative = inhibition",[1]; parasite line B,9.33% (inactive)
same,Potency,3D7,inactive
same,Potency,7G8,inactive
same,Potency,AA1029,inactive
same,Potency,AS120,inactive
same,Potency,ATS189,inactive
same,Potency,ATS95,inactive
same,Potency,C2A,inactive
c1cc2c(c(N3CCNCC3)c1)OCCO2,"activity, negative = inhibition",[1]; parasite line A,8.64% (inactive)
same,"activity, negative = inhibition",[1]; parasite line B,11.7% (inactive)
same,Potency,3D7,inactive
same,Potency,7G8,inactive
same,Potency,AA1029,inactive
same,Potency,AS120,inactive
same,Potency,ATS189,inactive
same,Potency,ATS95,inactive
same,Potency,C2A,inactive
CC(C)C(Br)C(=O)NC(N)=O (stereo unspecified),"activity, negative = inhibition",[1]; parasite line A,10.2% (inactive)
same,"activity, negative = inhibition",[1]; parasite line B,11.6% (inactive)
same,Potency,3D7,inactive
same,Potency,7G8,inactive
same,Potency,AA1029,inactive
same,Potency,AS120,inactive
same,Potency,ATS189,inactive
same,Potency,ATS95,inactive
same,Potency,C2A,inactive
O=C(O)c1nn(Cc2ccc(Cl)cc2Cl)c2ccccc12,Z-AUC,[3],0.664 (inactive)
same,Z-AUC,[3]; [5],0.662
same,Z-AUC,[3]; measured here: PEO4 Z-AUC,0.605
same,z-score,"[4]; TFE3-RCC UOK109 viability, measured here: UOK109 Z-AUC",0.154
same,z-score,"[4]; TFE3-RCC viability, measured here: UOK124 Z-AUC",0.856
same,z-score,"[4]; TFE3-RCC viability, measured here: UOK145 Z-AUC",-0.814
same,"activity, negative = inhibition",[1]; parasite line A,-9.19% (inactive)
same,"activity, negative = inhibition",[1]; parasite line B,-4.8% (inactive)
same,Potency,3D7,inactive
same,Potency,7G8,inactive
same,Potency,AA1029,inactive
same,Potency,AS120,inactive
same,Potency,ATS189,inactive
same,Potency,ATS95,inactive
same,Potency,C2A,inactive
Cn1c(=O)c2c(ncn2C)n(C)c1=O,outcome,[2],inactive
CCN(Cc1ccc(Cl)nc1)/C(=C/[N+](=O)[O-])NC,"activity, negative = inhibition",[1]; parasite line A,8.19% (inactive)
same,"activity, negative = inhibition",[1]; parasite line B,-9.95% (inactive)
same,Potency,3D7,inactive
same,Potency,7G8,inactive
same,Potency,AA1029,inactive
same,Potency,AS120,inactive
same,Potency,ATS189,inactive
same,Potency,ATS95,inactive
same,Potency,C2A,inactive
C[C@@H]1O[C@@H](O[C@@H]2C=C3CC[C@@H]4[C@H](CC[C@]5(C)[C@@H](c6ccc(=O)oc6)CC[C@]45O)[C@@]3(C)CC2)[C@H](O)[C@H](O)[C@H]1O,Z-AUC,[3],-2.1 (inactive)
same,Z-AUC,[3]; [5],-2.52
same,Z-AUC,[3]; measured here: PEO4 Z-AUC,-2.14
